# According to PubChem BioAssay (NCATS):
# “And” between values parts separate entries of the source, which are not always exact repeats. Equal values may be shown once. Records with an inconclusive call do not appear. Where a call stands in place of a potency, no number is given. The source made the active and inactive calls. Unless noted, calls follow the shape of the dose curve; as a rule, active = well fitted cell-killing curve with a large enough effect; inconclusive = small, poorly fitted or top-dose-only effect; inactive = flat fitted curve, though single readings scatter.
# Legend:
# [1] = Cell Viability - LYMP2-002 (AID 977); also: series mostly up to about 92 µM
# In short: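 Human lymphoblastoid cells (2500/well) in complete medium were preincubated 5 hr at 37 C, then exposed to compounds for 24 hr at 37 C. Intracellular ATP was read by CellTiter-Glo luminescence; AC50 came from Hill-equation concentration-response fits.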
# [2] = Cell Viability - LYMP2-006 (AID 978); also: series mostly up to about 92 µM; nearly all actives have a fitted effect of over 60% in size
# In short: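 Potency values are Hill-fit AC50s for decreases in intracellular ATP (CellTiter-Glo luminescence). LYMP2-006 lymphoblastoid cells, 2500 per well, were exposed to compound in complete culture medium for 24 hr at 37 C.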
# [3] = Cell Viability - LYMP2-007 (AID 979);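 also: cells exposed to compound for 24 h before reading; nearly all actives have a fitted effect of over 60% in size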
# In short: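 Measured via luciferase-based ATP quantitation: lymphoblastoid cells, 24 hr compound exposure at 37 C, AC50 from Hill fits.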
# [4] = Cell Viability - LYMP2-008 (AID 980); also: nearly all actives have a fitted effect of over 60% in size
# In short: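 Measured: ATP-dependent luminescence, proportional to viable cell number, in human lymphoblastoid cells treated 24 hr with compound in complete culture medium. Values are AC50s from Hill-equation modelling of qHTS titrations.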
# [5] = Cell Viability - LYMP2-012 (AID 982);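 also: cellular ATP by luciferase luminescence where a drop means cytotoxicity; cells exposed to compound for one day before reading; nearly all actives have a fitted effect of over 55% in size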
# [6] = Cell Viability - LYMP2-014 (AID 983); also: series mostly up to about 92 µM; nearly all actives have a fitted effect of over 50% in size
# In short: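 Quantitative HTS in lymphoblastoid cells: 24 hr compound exposure, then CellTiter-Glo ATP luminescence. Positive control was tetraoctylammonium bromide, 6.4pM to 92 uM.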
# [7] = Cell Viability - LYMP2-016 (AID 984); also: nearly all actives have a fitted effect of over 55% in size
# In short: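 Cytotoxicity was scored by luminescent ATP content (CellTiter-Glo) after 24 h compound exposure at 37 C of a human lymphoblastoid line at 2500 cells/well. Concentration-response data were fitted to the Hill equation for AC50.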
# [8] = Cell Viability - LYMP2-018 (AID 985); also: nearly all actives have a fitted effect of over 50% in size
# In short: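 In this qHTS viability assay, cells are treated for 24 hr and cellular ATP is quantified by luciferase-based luminescence, with tetraoctylammonium bromide as positive control.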
# [9] = Cell Viability - LYMP2-020 (AID 986); also: series mostly up to about 92 µM; nearly all actives have a fitted effect of over 55% in size
# In short: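 Cells at 2500 per well receive a 24 hr compound exposure at 37 C. Viability is measured as ATP-dependent luciferase luminescence, with AC50 modeled from qHTS concentration-response curves.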
# [10] = Cell Viability - LYMP2-022 (AID 987); also: nearly all actives have a fitted effect of over 55% in size
# In short: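 In this qHTS cytotoxicity screen, compound titrations were incubated 24 hr at 37 C with human lymphoblastoid cells in complete medium. Luciferase-based ATP luminescence provided the viability signal.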
# [11] = Cell Viability - LYMP2-026 (AID 989); also: nearly all actives have a fitted effect of over 50% in size
# In short: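 Acute toxicity screen in complete culture medium, with 24 hr compound exposure at 37 C. Viability read as cellular ATP via luciferase reaction, with tetraoctylammonium bromide (6.4pM to 92 uM) as positive control.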
# [12] = Cell Viability - LYMP1-002 - Assay at 24 hr (AID 993)
# In short: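 Viability was judged from intracellular ATP using a luciferase read-out, following a 24-hour compound incubation at 37 C of lymphoblastoid cells seeded at 2500 per well. Concentration-response data were fitted to the Hill equation for AC50.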
# [13] = Cell Viability - LYMP1-002 - Assay at 40 hr (AID 994); also: nearly all actives have a fitted effect of over 60% in size
# In short: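 Concentration-dependent ATP loss after 40 hr treatment at 37 C defined toxicity; AC50 values were obtained by fitting the standard Hill equation.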
# [14] = qHTS Assay for Identification of Small Molecule Inducers of Hypoxia Response (AID 2120; active = well fitted curve in the direction sought with a large enough effect in the signal ratio, with a control signal flat, not every such curve was filed as active; the % refers to the signal ratio)
# In short: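 HRE-bla ME-180, 2500 cells/well, 0.5% dialyzed FBS medium; cpd titration, 17 h 37 degrees C; CCF4 2.5 h RT; Ex 405, Em 460/530 ratio -> %Activity, AC50.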
# [15] = target: Glucocorticoid receptor (Homo sapiens) (UniProt P04150); test: qHTS assay for small molecule agonists of glucocorticoid receptor signaling (AID 588532; active = well fitted curve in the direction sought with a large enough effect in the signal ratio, with a control signal flat; the % refers to the signal ratio); details: HeLa MMTV-bla, beta-lactamase ratio, agonist, 18 h; stronger effect = higher value; percent of dexamethasone control, DMSO zero
# Sequence of Glucocorticoid receptor (Homo sapiens) (P04150 whole entry, looked up): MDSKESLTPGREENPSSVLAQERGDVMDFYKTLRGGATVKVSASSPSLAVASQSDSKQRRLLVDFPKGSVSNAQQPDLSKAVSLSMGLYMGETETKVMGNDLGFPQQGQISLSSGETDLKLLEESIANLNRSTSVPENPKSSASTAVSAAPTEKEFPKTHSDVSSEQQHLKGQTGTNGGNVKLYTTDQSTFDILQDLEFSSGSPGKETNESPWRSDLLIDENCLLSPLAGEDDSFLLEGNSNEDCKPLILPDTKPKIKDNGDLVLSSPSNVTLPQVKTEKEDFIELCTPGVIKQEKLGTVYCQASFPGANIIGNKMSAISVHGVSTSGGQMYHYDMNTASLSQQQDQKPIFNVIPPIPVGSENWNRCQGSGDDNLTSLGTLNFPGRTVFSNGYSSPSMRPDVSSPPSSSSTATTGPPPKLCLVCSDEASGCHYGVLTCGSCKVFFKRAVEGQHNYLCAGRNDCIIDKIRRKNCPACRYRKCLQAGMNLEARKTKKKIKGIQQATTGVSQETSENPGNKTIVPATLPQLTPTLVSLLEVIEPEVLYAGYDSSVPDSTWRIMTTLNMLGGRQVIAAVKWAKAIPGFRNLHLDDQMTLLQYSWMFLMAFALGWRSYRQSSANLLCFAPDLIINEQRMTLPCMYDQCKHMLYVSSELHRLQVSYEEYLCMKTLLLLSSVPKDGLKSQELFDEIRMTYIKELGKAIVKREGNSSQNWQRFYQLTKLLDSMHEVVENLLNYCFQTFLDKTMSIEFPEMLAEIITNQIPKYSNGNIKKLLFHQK
# In short: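 Agonist-mode qHTS: GRE-driven beta-lactamase in HeLa cells exposed 18 h to titrated compounds (up to 92 uM), then CCF4 ratio read after 2 h at RT; Hill-fitted EC50, efficacy relative to 0.1 uM dexamethasone.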
# [16] = target: Glucocorticoid receptor (Homo sapiens) (UniProt P04150); test: qHTS assay for small molecule antagonists of glucocorticoid receptor signaling (AID 588533; active = well fitted inhibition curve with a large enough effect in the signal ratio, with a control signal flat, not every such curve was filed as active; the % refers to the signal ratio;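 also: cells stimulated with 2 nM dexamethasone as agonist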)
# In short: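 Antagonist-mode qHTS: compound titrations added to GRE-bla HeLa cells, then dexamethasone 2 nM final; 18 h, 37 C. CCF4 FRET fluorescence normalized to dexamethasone and DMSO; IC50 from Hill fit.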
# [17] = target: Peroxisome proliferator-activated receptor delta (Homo sapiens) (UniProt Q03181); test: qHTS assay for small molecule agonists of peroxisome proliferator-activated receptor delta signaling (AID 588534; calls by dose curve)
# Sequence of Peroxisome proliferator-activated receptor delta (Homo sapiens) (Q03181 whole entry, looked up): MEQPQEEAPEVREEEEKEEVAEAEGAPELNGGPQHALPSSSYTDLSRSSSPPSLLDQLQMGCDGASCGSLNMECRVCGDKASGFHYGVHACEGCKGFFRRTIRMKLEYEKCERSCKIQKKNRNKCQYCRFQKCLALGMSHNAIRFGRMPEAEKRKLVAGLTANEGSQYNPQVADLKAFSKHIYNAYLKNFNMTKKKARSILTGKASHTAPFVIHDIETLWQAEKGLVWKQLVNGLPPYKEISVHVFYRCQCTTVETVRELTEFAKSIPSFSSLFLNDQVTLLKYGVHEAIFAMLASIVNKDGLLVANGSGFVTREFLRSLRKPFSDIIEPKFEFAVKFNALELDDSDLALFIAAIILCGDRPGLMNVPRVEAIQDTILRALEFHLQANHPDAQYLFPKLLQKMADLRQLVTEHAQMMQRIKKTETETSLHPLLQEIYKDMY
# In short: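 EC50 and efficacy values derive from Hill fits of a concentration series in a beta-lactamase reporter cell assay. Exposure is 18 hrs at 37 C, with CCF4 fluorescence as the readout.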
# [18] = qHTS assay for small molecule antagonists of peroxisome proliferator-activated receptor delta signaling (AID 588535; active = well fitted inhibition curve with a large enough effect in the signal ratio, with a control signal flat, not every such curve was filed as active; the % refers to the signal ratio;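 as to max response: cells co-treated with a PPAR-delta agonist as stimulator during compound exposure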); details: HEK293T PPARd-UAS-bla, beta-lactamase FRET ratio, 18 h; 460 nm channel
# In short: (§1)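 Antagonist-mode qHTS using GeneBLAzer PPAR-delta-UAS-bla HEK293T cells; compound exposure 18 hrs at 37 C over a titration. Ratiometric CCF4 fluorescence at 460/530 nm; concentration-response points fitted to the Hill equation.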
# [19] = target: Peroxisome proliferator-activated receptor delta (Homo sapiens) (UniProt Q03181); test: as above
# In short: as §1
# [20] = target: Vitamin D3 receptor (Homo sapiens) (UniProt P11473); test: qHTS assay for small molecule antagonists of vitamin D receptor signaling (AID 588541; calls by dose curve;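 also: receptor activated by calcitriol during compound treatment; series mostly up to about 77 µM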)
# Sequence of Vitamin D3 receptor (Homo sapiens) (P11473 whole entry, looked up): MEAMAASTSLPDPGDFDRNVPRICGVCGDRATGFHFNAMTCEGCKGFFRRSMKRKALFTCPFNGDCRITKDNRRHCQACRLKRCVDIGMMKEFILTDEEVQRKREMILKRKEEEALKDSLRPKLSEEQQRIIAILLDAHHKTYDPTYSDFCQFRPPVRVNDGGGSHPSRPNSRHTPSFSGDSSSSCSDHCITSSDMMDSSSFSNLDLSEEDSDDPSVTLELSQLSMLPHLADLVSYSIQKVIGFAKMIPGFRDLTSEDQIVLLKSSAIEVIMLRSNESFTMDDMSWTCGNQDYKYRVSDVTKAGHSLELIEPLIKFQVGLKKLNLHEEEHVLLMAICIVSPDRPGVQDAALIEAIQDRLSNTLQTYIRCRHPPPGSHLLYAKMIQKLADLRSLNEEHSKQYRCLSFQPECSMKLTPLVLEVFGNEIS
# In short: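 Antagonist-mode beta-lactamase reporter assay: HEK293T VDR-UAS-bla cells were exposed to titrated compound alongside 1-alpha,25-dihydroxyvitamin D3 at 3 nM final for 16 h. Values were normalized to the 50 nM agonist control and DMSO basal, with IC50 and efficacy from Hill equation fits.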
# [21] = qHTS assay for small molecule agonists of retinoid X receptor alpha signaling (AID 588544; calls by dose curve); details: HEK293T RXRa-UAS-bla, beta-lactamase reporter, 18 h; 530 nm emission
# [22] = target: Retinoic acid receptor RXR-alpha (Homo sapiens) (UniProt P19793); test: as above
# Sequence of Retinoic acid receptor RXR-alpha (Homo sapiens) (P19793 whole entry, looked up): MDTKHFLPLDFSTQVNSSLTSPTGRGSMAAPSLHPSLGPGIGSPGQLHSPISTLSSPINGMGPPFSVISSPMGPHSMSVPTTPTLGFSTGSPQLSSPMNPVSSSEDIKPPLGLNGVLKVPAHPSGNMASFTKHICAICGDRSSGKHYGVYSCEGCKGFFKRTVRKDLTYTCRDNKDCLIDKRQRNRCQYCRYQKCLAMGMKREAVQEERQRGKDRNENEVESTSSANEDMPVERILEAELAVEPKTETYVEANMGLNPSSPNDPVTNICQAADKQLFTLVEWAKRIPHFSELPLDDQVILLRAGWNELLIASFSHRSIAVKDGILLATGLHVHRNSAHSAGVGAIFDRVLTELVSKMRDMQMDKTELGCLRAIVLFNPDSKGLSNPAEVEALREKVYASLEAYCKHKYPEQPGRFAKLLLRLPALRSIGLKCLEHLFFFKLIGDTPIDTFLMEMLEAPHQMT
# [23] = target: Thyroid hormone receptor beta (Homo sapiens) (UniProt P10828); test: qHTS assay for small molecule agonists of thyroid hormone receptor beta signaling (AID 588545; calls by dose curve)
# Sequence of Thyroid hormone receptor beta (Homo sapiens) (P10828 whole entry, looked up): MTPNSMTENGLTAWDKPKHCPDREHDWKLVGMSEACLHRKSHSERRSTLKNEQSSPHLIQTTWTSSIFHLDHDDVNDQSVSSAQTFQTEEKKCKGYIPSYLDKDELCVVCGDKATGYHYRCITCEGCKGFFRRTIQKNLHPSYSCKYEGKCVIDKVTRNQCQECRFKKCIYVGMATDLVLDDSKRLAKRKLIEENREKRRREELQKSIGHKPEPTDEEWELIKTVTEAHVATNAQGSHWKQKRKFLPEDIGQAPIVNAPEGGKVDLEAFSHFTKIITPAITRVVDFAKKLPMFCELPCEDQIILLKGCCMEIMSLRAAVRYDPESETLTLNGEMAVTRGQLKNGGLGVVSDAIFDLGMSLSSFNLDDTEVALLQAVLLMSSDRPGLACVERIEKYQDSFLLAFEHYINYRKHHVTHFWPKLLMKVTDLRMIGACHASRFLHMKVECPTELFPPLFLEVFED
# In short: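 Cells (2500/well) were seeded, incubated 4 hrs at 37 C, dosed with a compound series, incubated 18 hrs, loaded with CCF4 dye for 2 hrs at RT, then read for fluorescence. Data were scaled between DMSO (0%) and 10 nM T3 (100%).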
smiles,measurement,setting,value
CCOc1cc(C=O)ccc1O,outcome,[1],inactive
same,outcome,[2],inactive
same,outcome,[3],inactive
same,outcome,[4],inactive
same,outcome,[5],inactive
same,outcome,[6],inactive
same,outcome,[7],inactive
same,outcome,[8],inactive
same,outcome,[9],inactive
same,outcome,[10],inactive
same,outcome,[11],inactive
same,outcome,[12],inactive
same,Potency,[13],inactive
same,outcome,[14],inactive
same,activation,[15],0.229% (inactive) and -4.79% (inactive)
same,Potency,[16],inactive
same,Potency,[17],inactive
same,max response,[18],-4.7%
same,outcome,[19],inactive
same,outcome,[20],inactive
same,max response,[21],11.5%
same,outcome,[22],inactive
same,Potency,[23],inactive
